This passage reports growth results from PubChem BioAssay (NCI).

This is part of a sample that, as a whole, favours compounds with a hit. Of some 83,000 tested, about 20% had one in any assay.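 Negative percent growth values reflect cell death: -40 means 40% of the cells present at the start died, and -100 means all died.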 Values without a mark were called inactive. Calls of active or inactive are those of the source. The calls were made as follows: active = growth percent below 10; inactive = the rest.

Among the test systems are HCT-15 colon; HT29 colon; SNB-75 CNS; SNB-19 CNS; U251 CNS; PC-3 prostate; SK-MEL-5 melanoma; UACC-62 melanoma; LOX IMVI melanoma; SK-MEL-28 melanoma; SK-MEL-2 melanoma; EKVX NSCLC; SN12C renal; UO-31 renal; TK-10 renal; ACHN renal; CAKI-1 renal; A498 renal; CCRF-CEM leukemia; MOLT-4 leukemia.
Common to all, as to assay: NCI-60 one-dose screen, 48 h (100 = growth as untreated, 0 = no growth, -100 = all killed)
Settings in all cases: 10 µM

As to `CN1C(=O)N(C)C2SC(N/N=C/c3cccs3)=NC21` (stereo not given), the growth was 20.2% in the assay with HCT-15 colon; 7.66% (active) in the assay on HT29 colon; -1.77% (active) in the assay on SNB-75 CNS; 30.3% with SNB-19 CNS; 22.8% with U251 CNS; 48.3% with PC-3 prostate. Moreover, the growth was 8.57% (active) in the assay with SK-MEL-5 melanoma; 4.74% (active) in the assay with UACC-62 melanoma; 28.7% with LOX IMVI melanoma; 47.5% with SK-MEL-28 melanoma; 9.78% (active) in the assay on SK-MEL-2 melanoma; 56.2% with EKVX NSCLC. The growth in the assay with SN12C renal was 26.5%; in the assay with UO-31 renal it was 40.3%; in the assay on TK-10 renal it was 63.7%; with ACHN renal, 38.8%; with CAKI-1 renal, 20.8%; in the assay with A498 renal, 65.6%. Further, the growth was 20.3% in the assay on CCRF-CEM leukemia and 33.4% with MOLT-4 leukemia.

For the compound `CS(=O)(=O)Nc1ccc(-c2ccc3c(c2)ncn3-c2ccc(NC(=O)Nc3ccc(Br)cc3)cc2)cc1`, the growth in the assay with HCT-15 colon was 8.63% (active); in the assay on HT29 colon it was 7.09% (active); in the assay on SNB-75 CNS it was 21.4%; with SNB-19 CNS, 16.6%; in the assay with U251 CNS it was 3.88% (active); in the assay on PC-3 prostate it was 10.4%. The growth with SK-MEL-5 melanoma was -86.2% (active); in the assay on UACC-62 melanoma, -35.6% (active); in the assay with LOX IMVI melanoma, 1.1% (active); with SK-MEL-28 melanoma it was 1.57% (active); with SK-MEL-2 melanoma it was -52.1% (active); in the assay with EKVX NSCLC, -0.46% (active). In addition, the growth in the assay with SN12C renal was 14.2%; with UO-31 renal, 2.62% (active); with TK-10 renal, 25.7%; with ACHN renal, 4.12% (active); with CAKI-1 renal, 2.14% (active); in the assay with A498 renal, -17% (active). Moreover, the growth in the assay on CCRF-CEM leukemia is -14.9% (active); with MOLT-4 leukemia it was -18.4% (active).

For the compound `COc1ccc(-c2ccc(SCC(=O)Nc3ccc(C#N)cc3)nn2)cc1`, the growth is 97.3% in the assay on HCT-15 colon; 130% in the assay on HT29 colon; 93.7% in the assay on SNB-75 CNS; 64.9% in the assay with SNB-19 CNS; 70.7% with U251 CNS; 85% in the assay on PC-3 prostate. Also, the growth in the assay with SK-MEL-5 melanoma was 94.4%; with UACC-62 melanoma it was 72.3%; in the assay on LOX IMVI melanoma, 84.7%; in the assay with SK-MEL-28 melanoma, 97.7%; with SK-MEL-2 melanoma, 114%; in the assay on EKVX NSCLC, 95.1%. Further, the growth in the assay on SN12C renal was 95%; with UO-31 renal, 75.4%; in the assay with TK-10 renal, 108%; with ACHN renal it was 80.1%; in the assay on CAKI-1 renal, 81.4%; in the assay with A498 renal it was 124%. In addition, the growth is 95.9% in the assay on CCRF-CEM leukemia and 94.4% in the assay on MOLT-4 leukemia.

For the compound `O=C(Nc1nc2ccccc2s1)c1ccc(Br)cc1`, the growth was 85.8% in the assay with HCT-15 colon; 87.3% in the assay on HT29 colon; 107% in the assay with SNB-75 CNS; 98.8% in the assay with SNB-19 CNS; 107% with U251 CNS; 82.1% in the assay with PC-3 prostate. For the same compound, the growth is 70.5% with SK-MEL-5 melanoma; 73.3% in the assay with UACC-62 melanoma; 82.9% with LOX IMVI melanoma; 90.7% in the assay on SK-MEL-28 melanoma; 96.1% in the assay on SK-MEL-2 melanoma; 63.5% in the assay on EKVX NSCLC. Also, the growth in the assay with SN12C renal was 89.9%; with UO-31 renal it was 76.1%; in the assay on TK-10 renal it was 104%; in the assay with ACHN renal, 94.8%; in the assay with CAKI-1 renal it was 91.1%; with A498 renal it was 115%. Moreover, the values for the growth in the assay on CCRF-CEM leukemia and with MOLT-4 leukemia were 85.6% and 74.3%, respectively.

For `Cc1ccc2nc(-c3ccc(-c4nnc(SCC(=O)Nc5ccc(Br)cc5)o4)cc3)[nH]c2c1`, the growth in the assay with HCT-15 colon is 42%; in the assay on HT29 colon, 77.5%; in the assay with SNB-75 CNS it was 83.8%; in the assay with SNB-19 CNS, 70.3%; in the assay on U251 CNS, 11.5%; with PC-3 prostate, 56.8%. The growth with SK-MEL-5 melanoma was 85.5%; with UACC-62 melanoma, 57.3%; in the assay with LOX IMVI melanoma, -12.7% (active); in the assay with SK-MEL-28 melanoma, 92.4%; with SK-MEL-2 melanoma, 83.8%; in the assay on EKVX NSCLC it was 85.1%. In addition, the growth was 51% in the assay with SN12C renal; 51.5% in the assay on UO-31 renal; 74.7% with TK-10 renal; 67.8% with ACHN renal; 76.5% with CAKI-1 renal; 83.4% with A498 renal. For the same compound, the growth in the assay with CCRF-CEM leukemia was 38.2%; in the assay with MOLT-4 leukemia, 15.9%.

Consider `COc1cnc2c(c1)C(=O)c1c-2n(CCCNCCO)c(=O)c2cc(OC)c(OC)cc12`, for which the growth in the assay on HCT-15 colon was 32.3%; with HT29 colon, 12.1%; with SNB-75 CNS it was 59.6%; with SNB-19 CNS it was 18.7%; in the assay with U251 CNS, 20.8%; in the assay with PC-3 prostate, 43.2%. Further, the growth in the assay with SK-MEL-5 melanoma was 12%; with UACC-62 melanoma it was -2.88% (active); in the assay with LOX IMVI melanoma, -78% (active); in the assay on SK-MEL-28 melanoma it was 70.2%; in the assay with SK-MEL-2 melanoma, 104%; in the assay with EKVX NSCLC, 87.9%. The growth with SN12C renal is 18.4%; in the assay on UO-31 renal, 34%; in the assay with TK-10 renal it was 101%; in the assay with ACHN renal, 3.42% (active); in the assay with CAKI-1 renal, 12%; in the assay with A498 renal, 101%. Besides, the growth in the assay on CCRF-CEM leukemia and in the assay on MOLT-4 leukemia was 12.8% in each case.

With `O=C(Nc1ccc(I)cc1F)c1cc(-c2ccc(F)cc2F)ccc1O`, the growth was 5.34% (active) in the assay with HCT-15 colon; 17% with HT29 colon; -23.7% (active) with SNB-75 CNS; 11.3% in the assay with SNB-19 CNS; 4.61% (active) in the assay on U251 CNS; 2.22% (active) in the assay with PC-3 prostate. For the same compound, the growth is -75.3% (active) with SK-MEL-5 melanoma; -14.4% (active) in the assay with UACC-62 melanoma; 6.5% (active) in the assay with LOX IMVI melanoma; 4.38% (active) in the assay with SK-MEL-28 melanoma; -39.9% (active) in the assay with SK-MEL-2 melanoma; 0.815% (active) in the assay with EKVX NSCLC. Further, the growth with SN12C renal is -4.86% (active); in the assay on UO-31 renal, -0.556% (active); in the assay with TK-10 renal it was 19.9%; in the assay on ACHN renal, -5.83% (active); with CAKI-1 renal, -21% (active); in the assay with A498 renal, -21.3% (active). The growth in the assay with CCRF-CEM leukemia was 7.55% (active); in the assay with MOLT-4 leukemia it was -0.655% (active).

On to `O/N=C(\CSc1nnc(-c2c[nH]c3ccccc23)n1-c1ccccc1)c1ccc(Br)cc1`, for which the growth in the assay with HCT-15 colon was -92.8% (active); with HT29 colon it was -76.9% (active); in the assay with SNB-75 CNS it was -19.9% (active); in the assay on SNB-19 CNS it was -9.28% (active); in the assay with U251 CNS, 9.73% (active); in the assay on PC-3 prostate, -64.4% (active). In addition, the growth was -24.5% (active) with SK-MEL-5 melanoma; -90.5% (active) in the assay with UACC-62 melanoma; -87.4% (active) in the assay on LOX IMVI melanoma; -26.3% (active) with SK-MEL-28 melanoma; -66.3% (active) with SK-MEL-2 melanoma; -63.3% (active) in the assay with EKVX NSCLC. In addition, the growth was -77.2% (active) in the assay on SN12C renal; 3.58% (active) in the assay on UO-31 renal; -82.8% (active) in the assay with TK-10 renal; -83.5% (active) with ACHN renal; -94.3% (active) in the assay with CAKI-1 renal; 62.2% in the assay with A498 renal. The growth in the assay with CCRF-CEM leukemia is -6.14% (active); in the assay with MOLT-4 leukemia it was -19.2% (active).
